The text below walks through data of PubChem BioAssay.

The structures appear in SMILES notation. Activity calls are given as the source filed them.

Assay [1] in a line: binders of probe aFSTL3 on microarray, primary screen, stem cell growth factor project, biochemical, small-molecule microarray, fluorescence 635/667 (AID 1064).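 Note: measures binding of the biotinylated anti-FSTL3 antibody to printed compounds.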 The conditions noted are these: higher = more signal.
The nature of assay [2]: binders from COS7 lysate, DM2A8 probe, primary screen, torsin A project, cell lysate, small-molecule microarray, fluorescence 635/667 (AID 1065). The following applies: higher = more signal, COS7 lysate expressing mutant human TOR1A.
Assay [3] in a line: binders of probe aFGF2 on microarray, primary screen, stem cell growth factor project, biochemical, small-molecule microarray, fluorescence 635/667 (AID 1067).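 Note: measures binding of biotinylated aFGF2 protein to printed compounds on slides; z-score merges feature fluorescence and signal-to-noise across triplicate slides.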 The following applies: higher = more signal.
The nature of assay [4]: binders of probe aFGF10 on microarray, primary screen, stem cell growth factor project, biochemical, small-molecule microarray, fluorescence 635/667 (AID 1071).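 Note: score merges 667 nm spot intensity and signal to noise from triplicate slides.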 The following applies: higher = more signal.
The target of assay [5] is Neurogenic locus notch homolog protein 2 (Homo sapiens) (UniProt Q04721). Kind of assay: Notch2 binders on small-molecule microarrays, primary screen, biochemical, small-molecule microarray, 635 nm fluorescence, stem cell growth factors (AID 1073). The following applies: Notch2 binding, higher = more signal.
Assay [6] addresses Pro-neuregulin-1, membrane-bound isoform (Homo sapiens) (UniProt Q02297). Kind of assay: NRG1 binders on small-molecule microarrays, primary screen, psychiatric disease protein project, biochemical, small-molecule microarray, fluorescence 635/667 (AID 1075).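 Note: score combines 667 nm spot fluorescence with signal to noise.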 The conditions noted are these: NRG1 binding, 635 nm fluorescence, higher = more signal.
Assay [7] concerns Neuregulin-1 EGF-like domain. Kind of assay: binders of neuregulin-1 EGF-like domain, primary screen, biochemical, small-molecule microarray, 635 nm fluorescence (AID 1081).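 Note: binding of the protein to compounds printed on small-molecule microarray slides.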 The conditions noted are these: small-molecule microarray binding, higher = more signal.
A short description of assay [8]: FRG1 promoter luciferase signal modulators, primary screen, FRG1 inhibition for FSHD, cell-based, C2C12 myotubes, firefly/Renilla luciferase, luminescence (AID 1084). The following applies: higher = more signal, called active from +8 up or from −8 down.
The nature of assay [9]: binders of probe aFST on microarray, primary screen, stem cell growth factor project, biochemical, small-molecule microarray, fluorescence 635/667 (AID 1086).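 Note: score merges 667 nm fluorescence with signal-to-noise of each printed compound spot.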 The following applies: higher = more signal.
A short description of assay [10]: binders of probe aHhip on microarray, primary screen, stem cell growth factor project, biochemical, small-molecule microarray, fluorescence 635/667 (AID 1087).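 Note: score merges spot fluorescence at 667nm with spot signal to noise ratio.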 The following applies: higher = more signal.
The subject of assay [11] is PRMT1 (protein arginine N-methyltransferase 1). Kind of assay: PRMT1 binders on small-molecule microarrays, primary screen, biochemical, small-molecule microarray, 635 nm fluorescence (AID 1088).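 Note: binding of Prmt1 protein to compounds spotted on small-molecule microarray slides.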 The following applies: small-molecule microarray binding, higher = more signal.
The nature of assay [12]: yeast growth modulation, basal conditions, primary screen, YJM789 clinical isolate, OD600, 24 h (AID 1089).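 Note: growth of clinical yeast isolate S. cerevisiae YJM 789 seeded 1000 cells per well; test concentration not given here.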 The conditions noted are these: S. cerevisiae YJM789 growth, higher = more signal, called active from +8 up or from −8 down.
A short description of assay [13]: fission yeast growth modulation, primary screen, strain 972, OD600, 24 h, no modulator (AID 1090).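 Note: basal condition with compound alone and no growth modifier present; test concentration not given here.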 The following applies: S. pombe 972 growth, higher = more signal, called active from +8 up or from −8 down.
Assay [14] in a line: S. cerevisiae growth modulation with rapamycin, primary screen, strain BY4716, OD600, 96 h (AID 1091). Note: test concentration not given here. The following applies: higher = more signal, called active from +8 up or from −8 down.
The target in assay [15] is Torsin-1A-interacting protein 2 (Homo sapiens) (UniProt Q8NFQ8). Kind of assay: LULL1 binders on small-molecule microarray, primary screen, cell lysate, human LULL1 lysate, 635/667 nm fluorescence (AID 1092).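 Note: probe is lysate of COS7 cells overexpressing human LULL1; score merges per-feature 667 nm fluorescence with signal-to-noise.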 The following applies: hLULL1 lysate binding, 635 nm fluorescence, higher = more signal.
A short description of assay [16]: E. coli growth modulation, two-sided OD650, primary screen, E. coli filamentation project, strain DRC41, 24 h (AID 1093).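 Note: MC1000 strain lacking acrAB efflux and sulA so SOS filamentation is blocked; test concentration not given here.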 The following applies: OD650, 24 h, higher = more signal, called active from +8 up or from −8 down.
The nature of assay [17]: small-molecule microarray binders of probe aLefty2, primary screen, biochemical, biotinylated probe, 635/667 nm fluorescence (AID 1094).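 Note: score merges spot fluorescence near 667 nm with spot signal-to-noise ratio.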 The conditions noted are these: higher = more signal.
In assay [18] the test system is Noggin (protein binding on small-molecule microarray). Kind of assay: Noggin binders on small-molecule microarray, primary screen, biochemical, 635/667 nm fluorescence (AID 1095).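 Note: score merges 667 nm feature fluorescence with signal to noise over triplicate slides.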 The conditions noted are these: 635 nm fluorescence, higher = more signal.
The target of assay [19] is Neurogenic locus notch homolog protein 3 (Homo sapiens) (UniProt Q9UM47). Kind of assay: NOTCH3 binders on small-molecule microarray, primary screen, biochemical, 635/667 nm fluorescence (AID 1096). The conditions noted are these: NOTCH3 binding, 635 nm fluorescence, higher = more signal.
Assay [20] in a line: small-molecule microarray binders of probe aEGFR, primary screen, biochemical, biotinylated probe, 635/667 nm fluorescence (AID 1097).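 Note: probe is a biotinylated anti-EGFR antibody binding compounds printed on slides; score combines fluorescence near 667 nm and signal to noise of each spot.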 The following applies: higher = more signal.

Sequence of Neurogenic locus notch homolog protein 3 (Homo sapiens) (Q9UM47 whole entry, looked up): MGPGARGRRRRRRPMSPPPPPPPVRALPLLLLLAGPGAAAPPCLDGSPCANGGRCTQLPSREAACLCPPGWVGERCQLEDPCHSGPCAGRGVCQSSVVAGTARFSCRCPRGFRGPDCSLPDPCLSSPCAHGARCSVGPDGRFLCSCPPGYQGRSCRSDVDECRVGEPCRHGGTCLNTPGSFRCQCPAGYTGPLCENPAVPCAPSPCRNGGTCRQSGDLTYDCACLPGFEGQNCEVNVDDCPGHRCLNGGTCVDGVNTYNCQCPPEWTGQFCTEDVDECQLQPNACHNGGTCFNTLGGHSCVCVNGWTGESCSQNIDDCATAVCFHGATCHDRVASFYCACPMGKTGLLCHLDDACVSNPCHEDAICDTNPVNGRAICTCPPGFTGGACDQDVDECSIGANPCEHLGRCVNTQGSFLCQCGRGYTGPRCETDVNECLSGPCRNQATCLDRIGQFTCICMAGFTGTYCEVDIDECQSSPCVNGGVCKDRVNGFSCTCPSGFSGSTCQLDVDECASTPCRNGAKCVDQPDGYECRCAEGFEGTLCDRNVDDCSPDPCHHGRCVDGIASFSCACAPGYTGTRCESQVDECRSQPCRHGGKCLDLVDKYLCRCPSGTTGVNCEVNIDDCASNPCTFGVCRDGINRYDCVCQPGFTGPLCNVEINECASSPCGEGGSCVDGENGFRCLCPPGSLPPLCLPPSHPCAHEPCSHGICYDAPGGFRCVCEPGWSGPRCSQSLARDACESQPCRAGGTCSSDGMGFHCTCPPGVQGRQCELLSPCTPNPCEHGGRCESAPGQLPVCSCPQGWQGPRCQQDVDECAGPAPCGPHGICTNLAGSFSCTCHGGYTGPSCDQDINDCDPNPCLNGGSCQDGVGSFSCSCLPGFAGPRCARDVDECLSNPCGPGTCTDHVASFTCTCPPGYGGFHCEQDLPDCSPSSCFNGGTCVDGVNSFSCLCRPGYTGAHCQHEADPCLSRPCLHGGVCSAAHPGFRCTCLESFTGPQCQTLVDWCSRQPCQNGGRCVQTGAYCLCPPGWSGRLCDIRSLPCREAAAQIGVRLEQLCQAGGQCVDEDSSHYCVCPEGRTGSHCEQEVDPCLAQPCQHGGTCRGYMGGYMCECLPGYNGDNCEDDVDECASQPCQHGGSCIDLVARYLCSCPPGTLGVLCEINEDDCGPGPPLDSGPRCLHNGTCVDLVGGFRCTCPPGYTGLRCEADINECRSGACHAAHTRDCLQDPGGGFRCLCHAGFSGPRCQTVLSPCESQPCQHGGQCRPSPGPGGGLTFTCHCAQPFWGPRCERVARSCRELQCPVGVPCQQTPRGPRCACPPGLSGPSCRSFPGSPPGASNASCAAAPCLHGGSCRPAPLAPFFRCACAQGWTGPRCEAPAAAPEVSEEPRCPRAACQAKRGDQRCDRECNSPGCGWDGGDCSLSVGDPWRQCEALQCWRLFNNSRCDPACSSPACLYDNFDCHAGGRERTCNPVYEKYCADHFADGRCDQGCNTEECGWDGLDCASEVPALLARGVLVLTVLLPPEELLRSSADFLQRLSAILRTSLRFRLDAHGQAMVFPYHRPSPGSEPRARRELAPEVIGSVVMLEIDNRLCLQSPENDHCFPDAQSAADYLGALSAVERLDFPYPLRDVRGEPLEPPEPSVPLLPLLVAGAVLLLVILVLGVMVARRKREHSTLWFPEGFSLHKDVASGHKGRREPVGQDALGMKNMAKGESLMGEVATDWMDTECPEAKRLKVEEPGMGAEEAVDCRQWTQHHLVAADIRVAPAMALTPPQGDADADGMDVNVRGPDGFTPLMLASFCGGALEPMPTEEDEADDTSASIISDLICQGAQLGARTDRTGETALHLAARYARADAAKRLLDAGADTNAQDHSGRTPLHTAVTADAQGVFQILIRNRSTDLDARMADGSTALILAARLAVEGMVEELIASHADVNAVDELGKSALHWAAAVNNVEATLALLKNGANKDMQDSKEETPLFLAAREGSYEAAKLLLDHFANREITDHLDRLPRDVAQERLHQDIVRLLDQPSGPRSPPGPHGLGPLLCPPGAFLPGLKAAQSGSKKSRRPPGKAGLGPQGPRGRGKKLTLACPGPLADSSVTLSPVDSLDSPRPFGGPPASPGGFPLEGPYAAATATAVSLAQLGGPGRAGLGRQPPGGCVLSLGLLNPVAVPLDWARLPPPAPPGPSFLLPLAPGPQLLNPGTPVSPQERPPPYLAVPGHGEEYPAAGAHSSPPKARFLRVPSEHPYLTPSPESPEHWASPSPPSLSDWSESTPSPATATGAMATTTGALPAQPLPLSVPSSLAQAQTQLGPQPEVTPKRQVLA
Sequence of Neurogenic locus notch homolog protein 2 (Homo sapiens) (Q04721 whole entry, looked up, canonical isoform): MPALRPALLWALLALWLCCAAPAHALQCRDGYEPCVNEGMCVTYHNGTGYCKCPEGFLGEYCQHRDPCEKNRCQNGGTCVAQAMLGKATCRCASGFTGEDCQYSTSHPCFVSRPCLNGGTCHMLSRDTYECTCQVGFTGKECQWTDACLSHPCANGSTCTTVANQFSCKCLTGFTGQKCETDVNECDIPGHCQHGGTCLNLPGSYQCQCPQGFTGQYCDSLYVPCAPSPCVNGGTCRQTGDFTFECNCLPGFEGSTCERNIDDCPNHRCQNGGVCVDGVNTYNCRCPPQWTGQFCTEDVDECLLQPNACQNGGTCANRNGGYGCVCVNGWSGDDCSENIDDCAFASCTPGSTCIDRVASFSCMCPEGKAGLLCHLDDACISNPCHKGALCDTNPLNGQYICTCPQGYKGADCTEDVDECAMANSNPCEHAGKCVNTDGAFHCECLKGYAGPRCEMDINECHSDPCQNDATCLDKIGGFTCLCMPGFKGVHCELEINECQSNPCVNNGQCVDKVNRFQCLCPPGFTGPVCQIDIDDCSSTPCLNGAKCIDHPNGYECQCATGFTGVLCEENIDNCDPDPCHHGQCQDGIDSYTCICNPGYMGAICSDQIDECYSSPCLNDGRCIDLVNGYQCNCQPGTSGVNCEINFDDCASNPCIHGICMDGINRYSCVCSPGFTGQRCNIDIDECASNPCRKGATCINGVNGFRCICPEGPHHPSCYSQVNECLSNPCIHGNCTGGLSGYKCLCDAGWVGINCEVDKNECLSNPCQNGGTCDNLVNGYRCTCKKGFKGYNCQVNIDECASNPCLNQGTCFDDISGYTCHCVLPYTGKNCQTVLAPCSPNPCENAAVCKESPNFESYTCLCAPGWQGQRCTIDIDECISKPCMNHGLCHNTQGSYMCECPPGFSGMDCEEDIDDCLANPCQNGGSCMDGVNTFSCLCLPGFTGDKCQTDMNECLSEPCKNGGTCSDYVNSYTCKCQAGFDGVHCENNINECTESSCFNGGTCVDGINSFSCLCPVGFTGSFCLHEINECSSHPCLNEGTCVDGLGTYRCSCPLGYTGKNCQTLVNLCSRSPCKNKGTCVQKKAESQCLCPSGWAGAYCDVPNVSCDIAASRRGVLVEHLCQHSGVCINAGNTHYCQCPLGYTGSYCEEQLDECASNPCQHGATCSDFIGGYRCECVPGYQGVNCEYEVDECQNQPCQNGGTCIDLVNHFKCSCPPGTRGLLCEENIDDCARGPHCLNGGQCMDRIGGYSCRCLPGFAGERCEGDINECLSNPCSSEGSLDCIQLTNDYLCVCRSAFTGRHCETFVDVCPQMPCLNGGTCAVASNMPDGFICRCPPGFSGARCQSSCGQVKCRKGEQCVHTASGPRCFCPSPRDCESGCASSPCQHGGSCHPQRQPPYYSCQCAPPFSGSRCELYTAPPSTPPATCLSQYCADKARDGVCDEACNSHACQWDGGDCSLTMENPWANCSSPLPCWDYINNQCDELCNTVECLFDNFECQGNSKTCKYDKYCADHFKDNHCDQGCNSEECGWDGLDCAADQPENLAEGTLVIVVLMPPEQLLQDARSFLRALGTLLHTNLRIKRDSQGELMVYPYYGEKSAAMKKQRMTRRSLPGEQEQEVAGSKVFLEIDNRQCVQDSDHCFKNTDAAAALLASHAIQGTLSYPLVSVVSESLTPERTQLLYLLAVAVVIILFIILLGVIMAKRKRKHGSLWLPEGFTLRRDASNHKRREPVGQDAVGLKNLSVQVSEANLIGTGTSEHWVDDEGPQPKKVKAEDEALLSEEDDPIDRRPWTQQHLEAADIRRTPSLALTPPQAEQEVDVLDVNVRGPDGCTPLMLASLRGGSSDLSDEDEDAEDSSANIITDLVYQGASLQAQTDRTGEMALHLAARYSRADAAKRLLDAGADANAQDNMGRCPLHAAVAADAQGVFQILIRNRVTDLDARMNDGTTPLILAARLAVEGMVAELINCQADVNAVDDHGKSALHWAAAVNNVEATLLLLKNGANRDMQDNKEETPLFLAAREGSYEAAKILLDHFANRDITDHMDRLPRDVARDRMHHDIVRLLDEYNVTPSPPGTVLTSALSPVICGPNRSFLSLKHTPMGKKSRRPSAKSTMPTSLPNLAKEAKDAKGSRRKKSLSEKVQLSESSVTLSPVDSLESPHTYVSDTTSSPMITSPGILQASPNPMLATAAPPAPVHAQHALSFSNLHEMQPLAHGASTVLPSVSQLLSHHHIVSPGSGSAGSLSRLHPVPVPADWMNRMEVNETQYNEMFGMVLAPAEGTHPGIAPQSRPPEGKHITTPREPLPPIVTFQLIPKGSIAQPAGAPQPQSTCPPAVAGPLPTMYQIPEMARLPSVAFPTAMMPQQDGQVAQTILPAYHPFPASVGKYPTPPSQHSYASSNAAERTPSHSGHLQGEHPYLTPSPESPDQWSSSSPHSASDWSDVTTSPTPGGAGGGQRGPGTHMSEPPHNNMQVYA

As for `O=C(NC1CC1)[C@@H]1c2ccccc2C(=O)N(CC23CC4CC(CC(C4)C2)C3)[C@H]1c1ccc(CO)cc1`, the composite z-score in assay [1] was -0.314; in assay [2] it was 0.179; in [3], 0.0319; in assay [4], 0.581; in assay [5], 1.44; in [6] it was 0.264. For the same compound, the composite z-score is 1.29 in assay [7]; 0.556 in assay [9]; -0.0645 in [10]; 1.53 in [11]; 3.15 in assay [15]; -0.2 in [17]. Further, the composite z-score in assay [18] came to 1.47; in [19], 1.02; in [20], 0.0201. For the same compound, the z-score was -3.56 (inactive) in assay [8]; -0.706 (inactive) in assay [12]; -0.682 (inactive) in [13]; -0.437 (inactive) in assay [14]; -0.103 (inactive) in [16].
As for `[N-]=[N+]=Nc1ccccc1[C@@H]1OC(c2ccc(OCCCO)cc2)=N[C@]1(CCS(=O)(=O)c1ccccc1)C(=O)NCC(O)CO` (stereo not given in full), the composite z-score in assay [1] was 0.158; in [2], 0.372; in [3], -0.0125; in [4], 0.0835; in [5] it was 0.209; in [6], 1.05. Moreover, the composite z-score in [7] is 1.21; in assay [9], 0.283; in assay [10], 0.0401; in assay [11], 0.856; in assay [15], 3.1; in assay [17], -0.116. Also, the composite z-score was 0.351 in assay [18], 0.0354 in [19] and -0.147 in [20]. Besides, the z-score in assay [8] was -0.463 (inactive); in assay [12], 0.678 (inactive); in assay [13], 0.636 (inactive); in assay [14] it was 0.347 (inactive); in assay [16], 0.679 (inactive).
Consider `CC(C)(C)OC(=O)CC[C@]1(C(=O)NCC(O)CO)N=C(c2ccc(OCCCO)cc2)O[C@H]1c1ccccc1N=[N+]=[N-]` (stereo not given in full), for which the composite z-score in assay [1] came out at 0.929; in assay [2], 1.34; in assay [3] it was 0.171; in [4], 0.53; in assay [5], 1.02; in assay [6] it was 1.58. The composite z-score in [7] was 1.17; in assay [9], 0.967; in assay [10], -0.189; in assay [11], 0.98; in [15], 3.62; in [17], 0.595. Also, the composite z-score stood at 0.187 in [18], 0.398 in assay [19] and 0.0506 in assay [20]. In addition, the z-score in [8] is 3.99 (inactive); in assay [12], -0.652 (inactive); in assay [13], -0.0793 (inactive); in assay [14], -0.517 (inactive); in assay [16], 0.821 (inactive).
With `COCCCNC(=O)[C@@]1(CCS(=O)(=O)c2ccccc2)COC(c2ccc(OCCCO)cc2)=N1`, the composite z-score in assay [1] worked out at 1.79; in assay [2], 1.68; in [3], 0.0177; in [4] it was 0.529; in assay [5], 0.874; in [6] it was 2.3. Besides, the composite z-score in assay [7] is 1.28; in assay [9], 1.1; in [10] it was -0.0296; in assay [11], 1.36; in [15] it was 3.67; in [17], 0.472. Besides, the figures for the composite z-score in [18], in [19] and in [20] were 0.878, 0.56 and 0.195, respectively. The z-score in [8] was -1.24 (inactive); in assay [12], 0.134 (inactive); in [13], -0.0454 (inactive); in [14], -0.403 (inactive); in assay [16], 1.52 (inactive).
Consider `CC(C)OC(=O)CC(=O)CC(O)c1cccc([N+](=O)[O-])c1` (stereo not given), for which the composite z-score in assay [1] is 0.62; in assay [2], 1.22; in assay [3], -0.0028; in assay [4], 0.376; in assay [5], 0.546; in assay [6], 0.334. In addition, the composite z-score was 0.947 in [7]; 0.815 in assay [9]; -0.305 in assay [10]; 1.09 in assay [11]; 1.64 in assay [15]; -0.186 in assay [17]. Besides, the composite z-score in [18] is -0.164; in assay [19], 0.83; in [20] it was -0.0215. Also, the z-score was -1 (inactive) in assay [8]; -4.2 (inactive) in assay [12]; -1.84 (inactive) in assay [13]; -2.74 (inactive) in assay [14]; 0.305 (inactive) in assay [16].
